ERK EGF inh: inhibitors of EGF-stimulated ERK signaling pathway | HEK293-V1b, EGF-stimulated phospho-ERK AlphaScreen | Potency, µM (titrated, usually from 11.5 µM), without a hit: at the top dose activity change, negative = inhibition, most hits filed as inhibitors | 130,000 tested, 0.41% active; active = well fitted inhibition curve with a large enough effect;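 also: plate controls were stimulated vehicle wells for no effect and unstimulated vehicle basal for full effect; nearly all actives have a fitted effect of over 55% in size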
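After overnight plating in 1% FBS, HEK293-V1b cells received test compound for half an hour, then a 5 min pulse of EGF (25 nM); ERK phosphorylation in lysates was read by bead-based AlphaScreen.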
Active calls of the source: *; ! = a repeat was not active; [ ] = another dose, or the depositor's remark. The full list was thinned out, with hits kept by preference. Potency is read from the fitted curve at half-maximal effect.

SMILES | ERK EGF inh
COc1ccccc1CNc1ncncc1-c1ccccc1C | 8%
Cc1cccc(C(=O)Nc2ccc(C(=O)/C=C/c3cccnc3)cc2)c1 | -5%
O=C(Nc1nnc(SCc2ccc(Cl)cc2)s1)C1CC(=O)N(Cc2ccccc2)C1 (stereo unspecified) | -2%
O=C1NN(c2ccccc2)C(=O)/C1=C/c1ccc(-c2ccc(Cl)c(C(=O)O)c2)o1 | -8%
CCOc1ncnc2c1[nH]c1ccccc12 | -9%[57.5 µM]
COC(=O)c1cc(C(=O)OCC(=O)N2c3ccccc3NC(=O)C2(C)C)cc([N+](=O)[O-])c1 | -1%
COc1ccccc1NC(=O)Nc1ccc(CC#N)cc1 | 1%[57.5 µM]
c1cncc(-c2ccc3ncnc(N4CCNCC4)c3c2)c1 | 25%
CCCCCCCCCCCCCCC(C(=O)O)C(O)(CC(=O)OC)C(=O)O (stereo unspecified) | 23%
COc1ccc(-n2ncc3c(N4CCN(Cc5ccccc5)CC4)ncnc32)cc1 | 32µM*
O=C(O)c1cccc(Nc2ncnc3sccc23)c1 | -2%
Cc1noc(C)c1C(=O)N1CCC[C@@]2(CCN(c3ccccn3)C2)C1 | 2%
COc1ccccc1-c1nc(NCc2ccccc2)c2ccccc2n1 | 29%
O=[N+]([O-])c1ccccc1/C=C/C=N/n1c(-c2ccccc2)n[nH]c1=S | -12%
[N-]=[N+]=NCC1OC(n2cnc3c(=O)[nH]c(N)nc32)C(O)C1O (stereo unspecified) | 15%
Cc1cccc(N=C2NC(=O)/C(=C/c3cccs3)S2)c1 | 25µM*
CC1=NN(c2ccccc2)C(=O)/C1=C/C=C/c1ccc(N(C)C)cc1 | 7.1µM*
Cc1cc2ccccn2c1C(=O)Nc1ccccc1 | -6%
COCCn1c(=O)c(-c2ccc(Cl)cc2)nc2cnc(OC)nc21 | 1%
C/C(=C\C[Si](C)(C)C)CC[C@H](O)C1=CCCCC1=O | 4%
Cc1csc2c(N3CCN(C(=S)Nc4ccc(C(F)(F)F)cc4)CC3)ncnc12 | -17%[57.5 µM]
O=C(NCCOc1ccccc1)O[C@@H]1C(=O)c2cc(Br)ccc2O[C@H]1c1ccc2c(c1)OCO2 | -5%
COC(=O)[C@H](Cc1ccccc1)NC(=O)O[C@@H]1Cc2cc(OC)ccc2O[C@H]1c1cccc(OC)c1 | -8%
O=C(O)c1ccc(N/N=C/c2ccc3c(c2)OCO3)cc1 | 3%
O=C(NC1CCCC1)O[C@@H]1C(=O)c2cc(Br)ccc2O[C@H]1c1ccc2c(c1)OCO2 | -4%
SMILES | ERK EGF inh
O=C(c1cnccn1)N1CCC[C@@]2(CCN(Cc3ccccc3)C2)C1 | 0%
CCc1cccc(C)c1NC(=S)NCC1CCN(c2ccc(OC)cc2)C1 (stereo unspecified) | 10µM*
COc1ccccc1NS(=O)(=O)c1cccc(C(=O)N/N=C/c2c(C)nn(-c3ccccc3)c2N2CCCC2)c1 | 5%
O=C(Nc1cccc(F)c1)N1CC[C@@]2(CCCN(C(=O)c3csnn3)C2)C1 | -8%
Cn1cccc1C(=O)N1CCC2(CC1)CCN(c1ccccn1)CC2 | 25%
COc1ccc(-n2c(=O)c(CCc3ccccc3)nc3cnc(N(C)C)nc32)cc1 | 4%
CCC1=C2CC[C@H]3C(=O)N(c4ccccc4)C(=O)[C@H]3[C@H]2[C@@]2(Cc3ccccc3)C(=NCCOC)OC(=O)N2C1=O | -3%
COc1cccc2c1C(=O)c1c(O)c3c(c(O)c1C2=O)C[C@@](O)(C(=O)CO)C[C@@H]3O[C@H]1C[C@H](N)[C@H](O)[C@H](C)O1 | 28µM*
CCN1C(=C(C#N)C#N)C=Cc2cc(C)ccc21 | -5%
O=C(O)C=Cc1ccc(Cn2ccnc2)cc1 | -11%
C=CCCCCCCCCCCCc1ccco1 | 8%
COc1cccc(Cn2c(=O)c(-c3cccc(Cl)c3)nc3cncnc32)c1 | -2%
CN(C)/C=C1/C(=O)N(c2ccc([N+](=O)[O-])cc2)N=C1c1ccccc1 | -6%
COc1cccc(CN(C)C(=S)Nc2ccc(C)c(C)c2)c1 | 7%
C[n+]1cc2c3c(ccc2c2ccc4cc5c(cc4c21)OCO5)OCO3 | 25µM*!
O=C(c1ccncc1)N1CCC[C@@]2(CCN(c3cccc(-c4ccccc4)c3)C2)C1 | 0%
C[N+]1(C)CC(O)[C@H](C(=O)[O-])C1 (stereo partly specified) | -15%
COc1ccc(C2c3ccc4ccccc4c3Oc3ncn(CCCO)c(=N)c32)cc1 (stereo unspecified) | 40µM*
COc1cccc([C@@H]2Oc3ccc(Br)cc3C[C@H]2O)c1 | 2%
O=C1/C(=C/c2ccncc2)SC(=S)N1Nc1ccccc1 | -3%[57.5 µM]
COc1ccccc1CN1CC2(CCN(C(=O)c3cccc(F)c3)CC2)C1 | 7%
COc1ccc(Nc2oc(-c3ccc(OC)cc3)nc2C#N)cc1 | -3%[57.5 µM]
O=C1CCC=C1C(O)CCc1ccccc1 (stereo unspecified) | -8%
CN(C)c1ccnc(Nc2ccccc2)c1C#N | 7%[57.5 µM]
COc1ccc(-n2c(C)cc(/C=C3/SC(=S)N(C)C3=O)c2C)cc1 | -6%
SMILES | ERK EGF inh
CC(=O)N(C1=C(Cl)C(=O)c2ccccc2C1=O)C1CCCCC1 | 25µM*
OC(COc1ccc(CNCCc2ccc(C(F)(F)F)cc2)cc1)CN1CCCCC1 (stereo unspecified) | -3%
O=C(CCCCl)NC(=S)Nc1ccc(CN2CCOCC2)cc1 | 7%[57.5 µM]
Cc1ccc(C(=O)OC[C@H]2O[C@H](Cl)C[C@@H]2OC(=O)c2ccc(C)cc2)cc1 | 1%
CN(C)c1ccc(/C=C2/C(=O)Nc3ccccc32)cc1 | -2%
O=C1CCCC=C1[C@@H](O)CCOC(c1ccccc1)(c1ccccc1)c1ccccc1 | -1%
CCNc1ncc2nc(-c3cc(F)cc(F)c3)c(=O)n(Cc3cccs3)c2n1 | -1%
O=[N+]([O-])c1c(Nc2ccccn2)cc(Cl)c2nonc12 | 14µM*
CC1(C)SC2C(NC(=O)Cc3ccccc3)C(=O)N2C1C(=O)O (stereo unspecified) | 8%
CN1/C(=C/C=C(C#N)C#N)C=Cc2ccccc21 | -10%[57.5 µM]
COc1ccc(Nc2ncnc3c2cnn3-c2cccc(C)c2)cc1OC | -9%[57.5 µM]
Cc1cccc(CNc2ncnc3ccc(-c4cccnc4)cc23)c1 | 8.9µM*
COc1ccc(Nc2oc(-c3ccccc3)nc2C#N)cc1 | -4%
CNC(=O)[C@H]1O[C@H](n2cnc3c(NCc4cccc(I)c4)nc(Cl)nc32)[C@@H](O)[C@@H]1O | -2%
O=C(O)Cc1sc(-c2ccccc2Cl)nc1-c1ccccc1 | 5%
COc1ccc2c(c1)O[C@@H](c1cccc(C(F)(F)F)c1)[C@H](OC(=O)NS(=O)(=O)c1ccc(C)cc1)C2=O | -11%
COc1ncc2nc(-c3cccs3)c(=O)n(-c3ccccc3)c2n1 | -9%
OCCCNc1ncnc2sc(-c3ccccc3)cc12 | 6%
Cc1nc2cnc(N3CCNCC3)nc2n(C2CC2)c1=O | 17%
Cc1ccc(C(=O)N/N=C\c2ccc(-c3ccc(Cl)c(Cl)c3)o2)cn1 | 18µM*
Cc1cc(C)c(NC(=S)NCC2CCN(C(C)c3ccccc3)C2)c(C)c1 (stereo unspecified) | -7%[57.5 µM]

Screens as filed in PubChem.
